# Only a selection was taken, and hits are over-represented in it overall.
# DUX4 inh – inhibitors of DUX4-driven ZSCAN4 reporter expression, primary screen, 293T cells, Gaussia and Italica luciferase | 293T-iDUX4 ZSCAN4-Gaussia luciferase reporter, 24 h; active compounds read low | activity change, negative = inhibition, % (test concentration not listed) | 0.8% of 37,000 active | AID 1224904, 2016;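 active means mean inhibition of at least 10% in the main channel, exceeding the control channel by a set limit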
# Numbers stand for hits; . = inactive; ! = not active in a repeat.
SMILES,DUX4 inh
CCCN1[C@@H]2Cn3c(ccc(-c4cccc(C(=O)N(C)C)c4)c3=O)[C@H]1[C@@H](C(=O)OC)[C@@H]2CO,.
C/C=C/c1ccc(C2[C@@H]3CN(Cc4ccccn4)C[C@H]2N3)cc1 (some centres not stated),.
COC(=O)[C@H]1[C@H](CO)[C@H]2Cn3c(ccc(-c4ccccc4F)c3=O)[C@@H]1N2CC1CCCC1,.
O=C(Cc1ccccc1)N1CCCCN2[C@H](CO)[C@@H](c3ccc(C#CC4(O)CCCC4)cc3)[C@H]2C1,.
C/C=C/c1ccc(C2[C@@H]3CN(C(=O)C4CCCC4)C[C@H]2N3)cc1 (some centres not stated),.
N#Cc1ccc(-c2ccc([C@@H]3[C@@H](CO)N4CCCCN(C(=O)Cc5ccccc5)C[C@H]34)cc2)cc1,.
CCCN1[C@@H]2c3ccc(-c4ccc(OC)cc4)c(=O)n3C[C@H]1[C@H](CO)[C@H]2C(=O)OC,.
C/C=C/c1ccc(C2[C@@H]3CN(C(C)=O)C[C@H]2N3)cc1 (some centres not stated),-21!
O=C(Cc1ccncc1)N1CCCCN2[C@H](C1)[C@H](c1ccc(C#Cc3ccccc3F)cc1)[C@@H]2CO,-63
COC(=O)[C@H]1[C@H](CO)[C@H]2Cn3c(ccc(-c4ccc(F)cc4)c3=O)[C@@H]1N2Cc1cccnc1,.
